Results filed as inconclusive are left out. Values without a mark were called inactive. Active and inactive are the calls of the source. Calls come from the whole dose curve; as a rule, active = well fitted curve in the direction sought with a large enough effect; inconclusive = small, poorly fitted or top-dose-only effect, or another doubt; inactive = no such curve, though single readings can be large; an effect the other way counts as inactive or inconclusive. Residues, ends and D or L forms follow the SMILES beside them. *: point of attachment. Cbz = O=C(OCc1ccccc1)*
How the values were obtained:
[1] = qHTS of pediatric cancer cell lines to identify multiple opportunities for drug repurposing: Primary screen for A673 cells (AID 1347092); conditions: A673 Ewing sarcoma viability, CellTiter-Glo ATP luminescence, 48 h; series mostly up to 46 µM; note: nearly all actives have a fitted effect of over 45% in size; for activity change, negative = cytotoxic: % is set by controls: 0 for no effect and ±100 for the full control effect
In short: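 Luminescence from CellTiter-Glo, taken after 15 min at room temperature, served as the proxy for metabolically active cells following 48 h treatment. Both potency and efficacy were taken from curves fitted to the titration data.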

[2] = qHTS of pediatric cancer cell lines to identify multiple opportunities for drug repurposing: Primary screen for SK-N-MC cells (AID 1347093); conditions: SK-N-MC viability, CellTiter-Glo luminescence, 48 h; series mostly up to 46 µM;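 for activity change, negative = cytotoxic: plate controls were DMSO neutral control for no effect and bortezomib for full effect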
In short: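 Metabolically active cells were quantified by ATP-dependent luminescence (CellTiter-Glo, 15 min at room temperature) following 48 h treatment. Cells had been plated at 500-1,000 per well and settled for 5 h beforehand.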

[3] = qHTS of pediatric cancer cell lines to identify multiple opportunities for drug repurposing: Primary screen for BT-37 cells (AID 1347094); conditions: BT-37 viability, CellTiter-Glo luminescence, 48 h; series mostly up to 57.3 µM;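 for activity change, negative = cytotoxic: plate controls were DMSO for no effect and bortezomib for full effect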
In short: (§1)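 Cells plated at 500-1,000/well in growth medium, compounds added after 5 h. MIPE tested at 11 points (from 0.78 nM), NPC at 8 points (from 0.59 nM). CellTiter-Glo luminescence after 48 h; concentration-response curves from primary screen.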

[4] = qHTS of pediatric cancer cell lines to identify multiple opportunities for drug repurposing: Primary screen for U-2 OS cells (AID 1347096); conditions: U-2 OS viability, CellTiter-Glo luminescence, 48 h; series mostly up to 46 µM; note: nearly all actives have a fitted effect of over 50% in size;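 for activity change, negative = cytotoxic: plate controls were DMSO wells for no effect and bortezomib positive control wells for full effect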
In short: (§2)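 Viability after 48 h compound treatment at 37C, 500-1,000 cells/well, read as ATP luminescence with CellTiter-Glo. Primary screens used 11-point (MIPE, 0.78 nM-46 µM) or 8-point (NPC, 0.59 nM-46 µM) final concentrations; follow-up screens used 11-point dilutions.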

[5] = qHTS of pediatric cancer cell lines to identify multiple opportunities for drug repurposing: Primary screen for Saos-2 cells (AID 1347097); conditions: Saos-2 viability, CellTiter-Glo ATP luminescence, 48 h; series mostly up to 46 µM; note: nearly all actives have a fitted effect of over 40% in size; for activity change, negative = cytotoxic: % is set by controls: 0 for no effect and ±100 for the full control effect
In short: as §1

[6] = qHTS of pediatric cancer cell lines to identify multiple opportunities for drug repurposing: Primary screen for SK-N-SH cells (AID 1347098); conditions: SK-N-SH viability, CellTiter-Glo luminescence, 48 h; series mostly up to 57 µM; note: nearly all actives have a fitted effect of over 65% in size;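 for activity change, negative = cytotoxic: DMSO served as neutral control and bortezomib at 2.3 µM as positive control; % is set by controls: 0 for no effect and ±100 for the full control effect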
In short: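 Cells (500-1,000/well) rested 5 h, then received compounds for 48 h; metabolically active cells were measured by CellTiter-Glo luminescence. Final concentrations spanned up to 46 µM (MIPE, 11-point) or 0.59 nM-46 µM (NPC, 8-point) in primary screens, 11-point in follow-ups.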

[7] = qHTS of pediatric cancer cell lines to identify multiple opportunities for drug repurposing: Primary screen for NB1643 cells (AID 1347099); conditions: NB1643 neuroblastoma viability, CellTiter-Glo luminescence, 48 h; series mostly up to 46 µM; note: nearly all actives have a fitted effect of over 50% in size;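 for activity change, negative = cytotoxic: plate controls were DMSO neutral control for no effect and bortezomib positive control for full effect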
In short: as §1

[8] = qHTS of pediatric cancer cell lines to identify multiple opportunities for drug repurposing: Primary screen for LAN-5 cells (AID 1347100); conditions: LAN-5 neuroblastoma viability, CellTiter-Glo luminescence, 48 h; series mostly up to 46 µM;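 for activity change, negative = cytotoxic: plate controls were DMSO neutral control for no effect and bortezomib positive control for full effect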
In short: as §2

[9] = qHTS of pediatric cancer cell lines to identify multiple opportunities for drug repurposing: Primary screen for NB-EBc1 cells (AID 1347095); conditions: NB-EBc1 neuroblastoma viability, CellTiter-Glo luminescence, 48 h; series mostly up to 46 µM;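 for activity change, negative = cytotoxic: plate controls were DMSO neutral control for no effect and bortezomib for full effect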
In short: as §1
Potency is the fitted concentration of half-maximal effect.

SMILES	Potency [1]	Potency [2]	Potency [3]	Potency [4]	Potency [5]	Potency [6]	Potency [7]	Potency [8]	Potency [9]	activity change, negative = cytotoxic [4]
CC(C)C[C@@H](C=O)NC(=O)[C@H](CC(C)C)NC(=O)[C@H](CC(C)C)NC(=O)OCc1ccccc1 (Cbz-Leu-Leu-Leu-aldehyde)	0.235 µM (active)	0.0833 µM (active)	0.863 µM (active)	0.935 µM (active)	0.743 µM (active)	0.857 µM (active)	0.372 µM (active)	0.662 µM (active)	–	–
O=C(C=Cc1ccc(CN(CCO)CCc2c[nH]c3ccccc23)cc1)NO	0.235 µM (active)	0.105 µM (active)	0.385 µM (active)	0.469 µM (active)	0.372 µM (active)	0.541 µM (active)	–	0.0935 µM (active)	0.148 µM (active)	–
CCc1c(O)cc(O)c(C(=O)c2ccc(OCCN3CCOCC3)c(OC)c2)c1CC(=O)N(CCOC)CCOC	0.935 µM (active)	0.526 µM (active)	1.09 µM (active)	inactive	–	6.81 µM (active)	0.935 µM (active)	0.59 µM (active)	4.18 µM (active)	–
CN1[C@H]2CC(OC(=O)[C@@H](CO)c3ccccc3)C[C@H]1[C@H]1O[C@H]12 (some centres undefined)	inactive	inactive	inactive	inactive	–	inactive	–	–	–	–
NC(=O)c1ncn([C@@H]2O[C@H](CO)[C@@H](O)[C@@H]2O)c1O	inactive	inactive	inactive	inactive	inactive	inactive	inactive	inactive	inactive	–
CC(C)c1cnn2c(NCc3ccccc3)cc(NCCCCCCN)nc12	5.9 µM (active)	0.662 µM (active)	24.3 µM (active)	–	–	–	18.7 µM (active)	18.7 µM (active)	20.9 µM (active)	–
O=C1CSC(=O)N1C(CCc1ccncc1)COc1ccc(-c2cccc([N+](=O)[O-])c2)cc1 (centres undefined)	7.43 µM (active)	10.5 µM (active)	15.3 µM (active)	inactive	–	4.82 µM (active)	–	–	18.7 µM (active)	–
O=C(C=CC=Cc1ccc2c(c1)OCO2)N1CCCCC1	inactive	inactive	inactive	inactive	inactive	inactive	inactive	inactive	inactive	–
CC(C=CC=C(C)C=CC1=C(C)CCCC1(C)C)=CC=CC=C(C)C=CC=C(C)C=CC1=C(C)CCCC1(C)C	5.9 µM (active)	7.43 µM (active)	inactive	inactive	–	–	–	–	–	–
N=c1ccn2c(n1)O[C@H]1[C@@H](O)[C@@H](CO)O[C@H]12	0.372 µM (active)	11.8 µM (active)	0.611 µM (active)	inactive	inactive	–	9.35 µM (active)	–	11.8 µM (active)	–
COc1cc(C=CC(=O)CC(=O)C=Cc2ccc(O)c(OC)c2)ccc1O	6.79 µM (active)	5.4 µM (active)	31.4 µM (active)	–	30.3 µM (active)	–	12.1 µM (active)	9.59 µM (active)	38.2 µM (active)	–
COc1ccc(S(=O)(=O)Nc2cc(-c3c(O)ccc4ccccc34)c(O)c3ccccc23)cc1	7.43 µM (active)	3.32 µM (active)	24.3 µM (active)	inactive	4.69 µM (active)	–	18.7 µM (active)	7.43 µM (active)	8.33 µM (active)	–
CC(C)(O)Cn1c(NC(=O)c2ccc(-c3cn[nH]c3)s2)nc2cc(CN3CCOCC3)ccc21	1.18 µM (active)	2.35 µM (active)	1.09 µM (active)	1.87 µM (active)	0.743 µM (active)	1.71 µM (active)	0.743 µM (active)	0.332 µM (active)	0.743 µM (active)	–
CCC(C=C[C@@H]1OC(=O)C=C[C@H]1C)=C[C@H](C)CC=CC(C)=C[C@@H](C)C(=O)[C@@H](C)[C@H](O)[C@@H](C)CC(C)=CC(=O)O	0.0247 µM (active)	0.0247 µM (active)	0.0102 µM (active)	–	–	0.0403 µM (active)	0.0277 µM (active)	–	0.0247 µM (active)	13.2% [at 1.86 µM]
CCN(CC)CCNC(=O)c1c(C)[nH]c(C=C2C(=O)Nc3ccc(F)cc32)c1C	5.4 µM (active)	1.08 µM (active)	17.7 µM (active)	21.5 µM (active)	–	22.1 µM (active)	38.2 µM (active)	4.29 µM (active)	7.62 µM (active)	–
CCC(C(=O)O)C1CCC(C)C(C(C)C(O)C(C)C(=O)C(CC)C2OC3(C=CC(O)[C@@]4(CC[C@](C)(C5CC[C@@](O)(CC)C(C)O5)O4)O3)C(C)CC2C)O1 (some centres undefined)	2.35 µM (active)	0.187 µM (active)	0.611 µM (active)	–	9.35 µM (active)	12.1 µM (active)	1.66 µM (active)	1.05 µM (active)	0.296 µM (active)	–

SMILES	Potency [1]	Potency [2]	Potency [3]	Potency [4]	Potency [5]	Potency [6]	Potency [7]	Potency [8]	Potency [9]	activity change, negative = cytotoxic [4]
Cc1cnc(Nc2ccc(N3CCN(C)CC3)cc2)nc1Nc1cccc(S(=O)(=O)NC(C)(C)C)c1	1.18 µM (active)	1.05 µM (active)	21.7 µM (active)	inactive	4.69 µM (active)	3.04 µM (active)	3.72 µM (active)	0.743 µM (active)	–	–
C[C@@H](Oc1ccc2[nH]nc(C=Cc3cnn(CCO)c3)c2c1)c1c(Cl)cncc1Cl	18.7 µM (active)	7.43 µM (active)	24.3 µM (active)	inactive	–	0.681 µM (active)	–	4.18 µM (active)	0.0935 µM (active)	–
CN(CC(=O)N(Cc1ccc(C2CCCCC2)cc1)c1ccc(C(=O)O)c(O)c1)S(=O)(=O)c1c(F)c(F)c(F)c(F)c1F	9.35 µM (active)	1.48 µM (active)	17.2 µM (active)	–	16.6 µM (active)	21.5 µM (active)	20.9 µM (active)	23.5 µM (active)	26.4 µM (active)	–
COc1cccc2c1C(=O)c1c(O)c3c(c(O)c1C2=O)C[C@@](O)(C(=O)CO)C[C@@H]3O[C@H]1C[C@H](N)[C@@H](O)[C@H](C)O1	0.372 µM (active)	0.235 µM (active)	0.193 µM (active)	–	2.35 µM (active)	0.429 µM (active)	0.662 µM (active)	0.118 µM (active)	0.118 µM (active)	–
Cc1onc(-c2ccccc2)c1C(=O)N[C@@H]1C(=O)N2[C@@H](C(=O)O)C(C)(C)S[C@@H]12	inactive	inactive	inactive	inactive	inactive	inactive	–	inactive	inactive	–
CC(N[C@H]1CCCC[C@H]1NC(=O)c1ccc(Cl)cc1)c1cccc2ccccc12 (some centres undefined)	0.743 µM (active)	0.0209 µM (active)	1.53 µM (active)	inactive	0.0662 µM (active)	4.82 µM (active)	0.418 µM (active)	–	–	–
C=C1C(=CC=C2CCC[C@]3(C)[C@@H]([C@H](C)CCCC(C)(C)O)CC[C@@H]23)C[C@@H](O)C[C@@H]1O	1.48 µM (active)	1.48 µM (active)	6.85 µM (active)	18.7 µM (active)	14.8 µM (active)	3.83 µM (active)	2.35 µM (active)	1.66 µM (active)	2.96 µM (active)	–
O=c1[nH]c(=O)n([C@H]2C[C@@H](O)[C@@H](CO)O2)cc1F	1.87 µM (active)	16.6 µM (active)	0.685 µM (active)	18.7 µM (active)	5.9 µM (active)	inactive	14.8 µM (active)	–	–	–
CS[C@H]1SC[C@@H]2C(=O)N(C)[C@H](C(C)C)C(=O)OC[C@H](NC(=O)c3cnc4ccccc4n3)C(=O)N[C@H](C)C(=O)N(C)[C@@H]1C(=O)N(C)[C@H](C(C)C)C(=O)OC[C@H](NC(=O)c1cnc3ccccc3n1)C(=O)N[C@H](C)C(=O)N2C	0.0023 µM (active)	0.0013 µM (active)	0.0017 µM (active)	0.0093 µM (active)	0.0418 µM (active)	0.0048 µM (active)	inactive	inactive	inactive	–
CN1CCc2c(c3ccccc3n2Cc2ccc(C(=O)NO)cc2)C1	5.9 µM (active)	2.96 µM (active)	30.6 µM (active)	23.5 µM (active)	18.7 µM (active)	24.1 µM (active)	16.6 µM (active)	16.6 µM (active)	20.9 µM (active)	–
CCS(=O)(=O)Nc1ccc2[nH]c(O)c(C(=Nc3ccc(CN4CCCCC4)cc3)c3ccccc3)c2c1	0.59 µM (active)	0.118 µM (active)	27.3 µM (active)	5.9 µM (active)	0.662 µM (active)	1.21 µM (active)	–	0.0372 µM (active)	0.187 µM (active)	–
C=CC(=O)N1CCc2ccc(-n3c(=O)ccc4cnc5ccc(-c6cnn(C)c6)cc5c43)cc21	5.9 µM (active)	1.48 µM (active)	6.11 µM (active)	–	2.96 µM (active)	8.57 µM (active)	2.35 µM (active)	2.35 µM (active)	3.72 µM (active)	–
CCc1cnn2c(NCc3ccc[n+]([O-])c3)cc(N3CCCC[C@@H]3CCO)nc12	0.0148 µM (active)	0.0296 µM (active)	0.0385 µM (active)	–	–	0.0383 µM (active)	–	–	0.0187 µM (active)	–
c1coc(CNc2ncnc3nc[nH]c23)c1	inactive	inactive	inactive	inactive	inactive	inactive	–	inactive	inactive	–
O=C(C=CC#Cc1cccc(NS(=O)(=O)c2ccccc2)c1)NO	1.48 µM (active)	0.59 µM (active)	4.85 µM (active)	2.96 µM (active)	–	3.41 µM (active)	1.18 µM (active)	1.18 µM (active)	0.833 µM (active)	–

From PubChem BioAssay (NCATS)
